Assay outcomes: PubChem, National Center for Advancing Translational Sciences (NCATS)
Cruzain inh noDet: qHTS Assay for Promiscuous and Specific Inhibitors of Cruzain (without detergent); hit rate 2.3% among 200,000; Potency, µM, for inactives: max response, negative = inhibition, usual class: inhibitors; purified cruzain, Z-FR-AMC fluorescence, no detergent; AID 1476, 2009; Cruzipain (Trypanosoma cruzi), P25779;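 also: plate controls were enzyme without inhibitor for no effect and buffer without enzyme for full effect; nearly all actives have a fitted effect of over 40% in size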
Target sequence (P25779 123-467 limits assumed): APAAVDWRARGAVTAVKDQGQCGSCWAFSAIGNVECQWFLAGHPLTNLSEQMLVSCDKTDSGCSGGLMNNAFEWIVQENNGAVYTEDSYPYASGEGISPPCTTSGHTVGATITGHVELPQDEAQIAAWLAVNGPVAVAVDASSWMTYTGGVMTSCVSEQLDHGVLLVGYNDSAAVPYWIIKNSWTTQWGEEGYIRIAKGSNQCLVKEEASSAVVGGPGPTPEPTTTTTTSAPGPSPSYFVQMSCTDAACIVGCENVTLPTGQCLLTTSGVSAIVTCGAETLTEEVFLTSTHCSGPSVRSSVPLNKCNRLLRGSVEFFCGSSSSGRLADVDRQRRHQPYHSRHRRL
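Purified cruzain at 1.5 nM, pre-incubated 15 min with compound at room temperature in 100 mM sodium acetate pH 5.5, 5 mM DTT, 0.00005% Triton X-100. Reaction started with 2 uM Z-FR-AMC; AMC fluorescence increase over 60 s gives rate.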
Cruzain Triton: qHTS Assay for Promiscuous and Specific Inhibitors of Cruzain (with detergent); Potency, µM, for inactives: max response, negative = inhibition, usual class: inhibitors; Cruzipain (Trypanosoma cruzi), P25779; purified cruzain, Z-FR-AMC fluorescence, 0.01% Triton; AID 1478, 2009; hit rate 0.43% among 200,000;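 also: plate controls were neutral wells for no effect and buffer without enzyme for full effect; nearly all actives have a fitted effect of over 40% in size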
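Steps: dispense cruzain (1.5 nM final) in acetate buffer pH 5.5 with DTT and 0.01% Triton X-100; pin-transfer compounds; incubate 15 min RT; add Z-FR-AMC (2 uM final); read fluorescence every 30 s, using the 60 s intensity change.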
An asterisk follows results filed as active; ? = inconclusive; ! = not confirmed by another sample. An excerpt weighted towards active compounds, which were near 2.6% of everything screened. Calls follow the shape of the dose curve; as a rule, active = well fitted curve in the direction sought with a large enough effect; inconclusive = small, poorly fitted or top-dose-only effect, or another doubt; inactive = no such curve, though single readings can be large; an effect the other way counts as inactive or inconclusive. Potency is read from the fitted curve at half-maximal effect.

SMILES	Cruzain inh noDet	Cruzain Triton
CC1(C)CC2CC(C)(CN2C(=O)COC(=O)CNC(=O)c2ccc(Cl)c(Cl)c2)C1 (stereo unspecified)	7.9µM*	7.9µM*
Cc1ccc(Nc2nc(-c3sc(NC(=O)c4ccco4)nc3C)cs2)cc1	-26%	3%
COc1ccc(NC(=O)C2(c3ccc(NC(=O)c4ccc(OC)c(OC)c4)cc3)CCCC2)cc1	2%	2%
COC(=O)[C@@]1(Cc2ccc(OC)cc2)[C@H]2c3cc(C(=O)N(C)C)n(Cc4ccc(OC)c(OC)c4)c3C[C@H]2CN1C(=O)c1ccccc1	?	-2%
O=C(Nc1ccc(Oc2ccccc2)cc1)c1ccc(F)c(S(=O)(=O)N2CCN(c3ccccc3F)CC2)c1	7.9µM*	0%
COCCN(CCOC)S(=O)(=O)c1ccc(C(=O)Nc2sc3c(c2C(N)=O)CCCC3)cc1	9%	-4%
Cc1cc(NC(=O)c2ccc(COc3ccc(Cl)c(C)c3)o2)no1	25µM*	-2%
Cc1cc(Br)c(Cl)cc1NC(=O)CN1C(=O)C2C3CC(c4ccccc4)C(C3)C2C1=O (stereo unspecified)	13µM*	-6%
CCc1ccc(OCCCSc2nc(-c3ccc(C(C)(C)C)cc3)nc3cc(=O)[nH]n23)cc1	6.3µM*	-6%
Cc1cc(C(=O)CSc2nnc(NCc3ccccc3)s2)c(C)n1C	-12%	-1%
CCc1ccc(NC(=O)Cn2c(=O)n(Cc3nc(-c4ccccc4)no3)c(=O)c3cc4c(cc32)OCO4)cc1	16µM*	-2%
C1CCCNCC1	-9%	11%
Oc1ccc(Cl)cc1Nc1nc2ccccc2n2cnnc12	-2%	0%
COc1ccc(OC)c(NC(=O)CN2CCCN(Cc3ccccc3Cl)S2(=O)=O)c1	9%	0%
Cc1ccc(CNC(=O)c2ccc(CSCc3ccccc3Cl)o2)cc1	-8%	0%
COc1ccccc1-c1cc(-c2cc(Cl)ccc2O)n[nH]1	25µM*	1%
O=c1cnc2cnc(N3CCNCC3)nc2n1C1CC1	-16%	-12%
Cc1cccc2sc(NNC(=O)c3ccc(S(=O)(=O)N4CCCC(C)C4)cc3)nc12 (stereo unspecified)	-23%	0%
CCCCn1c(=O)[nH]c(=O)c2c1nc(CN1C(=O)c3ccccc3S1(=O)=O)n2CCC	25µM*	2%
COc1cccc(NC(=O)Cn2c(=O)n(Cc3nc(-c4ccccc4)no3)c(=O)c3ccccc32)c1	-7%	-3%
CCOC(=O)C1C(C)=C(Nc2ccc(OC)cc2)C(=O)N1c1ccc(OC)cc1 (stereo unspecified)	13µM*	-2%
Cc1ccccc1-c1noc(-c2ccc(NC3CCCC3)c([N+](=O)[O-])c2)n1	5%	-12%
c1cc2ccc3cccc4ccc(c1)c2c34	-13%	-1%
COc1ccc(NC(=O)C2CCN(S(=O)(=O)c3c(C)noc3/C=C/c3cccs3)CC2)cc1	-10%	-2%
Cc1ccc([N+](=O)[O-])cc1NC(=O)c1ccc(C(C)(C)C)cc1	-2%	-1%
SMILES	Cruzain inh noDet	Cruzain Triton
COc1ccc(-c2cc(C(=O)Nc3c(C(=O)c4ccc(C)c(F)c4)oc4ccccc34)no2)cc1	-12%	-1%
CCOc1ccc2c(ccc(/C=C\c3cc(C)c4cccnc4c3O)[n+]2C)c1	0%	3.2µM*
CCc1nn(CC(=O)NCc2ccc(OC)cc2OC)c(=O)c2cc3c(OC)cccc3n12	4%	-1%
COC(=O)c1c(NC(=O)CSc2nnnn2-c2ccccc2)sc2c1CCC(C)C2 (stereo unspecified)	20µM*	-1%
O=C(c1ccc2nc(-c3ccco3)c(-c3ccco3)nc2c1)N1CCN(c2ncccn2)CC1	?	25µM*
CCOc1ccc(N2C(=O)N(Cc3ccc(C)cc3C)c3ccccc3S2(=O)=O)cc1	25µM*	0%
CC(=O)c1cccc(NC(=O)c2c(N3CCCC3=O)c3cc(F)ccc3n2C)c1	-5%	-7%
CC(CCc1ccccc1)NC(=O)c1ccc(C(=O)NC(C)CCc2ccccc2)cc1 (stereo unspecified)	25µM*	1%
CCOC(=O)c1cc(-c2ccccc2)n(-c2cccc(C(=O)N(C)c3ccc(C)cc3)c2)c1C	-4%	-4%
O=C(Nc1nc(-c2cc3ccccc3oc2=O)cs1)c1ccco1	-5%	-7%
[O-][Br+2]([O-])O	-25%	22µM*!
CCN(c1ccccc1)c1cc(C)nc2nc(C)nn12	3%	-4%
O=C(Oc1ccccc1)N1CCC2(CCCN(c3ccc(-c4ccccc4)cc3)C2)CC1	13µM*	0%
COc1ccc(NC(=O)c2oc3ccc(S(=O)(=O)N(C)C4CCCCC4)cc3c2C)cc1Cl	-12%	1%
COc1cc(NC(=O)CSc2nc(C)c(C)c(C)n2)c(C)cc1[N+](=O)[O-]	5%	-2%
Cc1csc(SCC(=O)c2cc(C)n(Cc3cccs3)c2C)n1	7%	-3%
COc1ccc(COc2cc(-c3cccc(OC)c3)nc3ccc(N)cc23)cc1	?	0%
O=C(Cc1ccc(Cl)cc1)Nc1ccc(NC(=O)c2ccccc2)cc1	25µM*	1%
Cc1ccc2[nH]c(=O)c(CN(Cc3ccc4c(c3)OCO4)Cc3nnnn3Cc3ccco3)cc2c1	-8%	-3%
COc1ccccc1Cn1c(=O)c2ccccc2n2c(SCc3csc(C)n3)nnc12	3%	-3%
O=C(Nc1c(Cl)cccc1Cl)c1ccc(-c2ccccc2)cc1	-9%	1%
Cc1ccc(-c2cc3cccc[n+]3cc2-c2ccc(C)cc2)cc1	-14%	-13%
Cc1ccc(C2CC(=O)Oc3cc(C)c(Cl)c(C)c32)cc1 (stereo unspecified)	5%	-1%
CCn1c(=O)cc(SCC(=O)N2CCN(c3cc(C)ccc3C)CC2)c2ccccc21	?	-1%
CNc1ccc(O)cc1	-7%	-5%
SMILES	Cruzain inh noDet	Cruzain Triton
Cc1cc(-c2nnc(SCC(=O)c3ccc(Cl)cc3)o2)no1	25µM*	-4%
Cc1ccc(Nc2nc3ccccc3s2)cc1	8%	-10%
Cc1cccc(NC(=O)C(=O)NCCc2csc(-c3ccc(C(F)(F)F)cc3)n2)c1C	-3%	0%
Cc1cc(C)cc(NC(=O)CSc2nc(-c3ccccc3)c3cc(F)ccc3n2)c1	-4%	2%
COc1ccc(C2CC(c3ccccc3)=NN2C(=O)COC(=O)c2cc(S(=O)(=O)N3CCOCC3)ccc2Cl)cc1 (stereo unspecified)	13µM*	1%
Cc1nc2ccc3nc(NC(=O)c4ccc5c(c4)OCCO5)sc3c2s1	-5%	3%
Cc1cc(C)cc(OCc2ccc(C(=O)O)o2)c1	-3%	13%
O=C(Nc1ccccc1)/C(=C/c1ccccc1)c1ccccc1	13µM*	-3%
O=C1O/C(=C\c2ccccc2)c2ccccc21	-13%	-10%
CC1CCN(S(=O)(=O)c2ccc3c(c2)oc(=O)n3CC(=O)NC(C)c2ccccc2)CC1 (stereo unspecified)	6%	-9%
